Bioassay records deposited in PubChem by NMMLSC.
Compounds with a hit are over-represented: about 1.2% of the library has one in this group of screens.
RGS7-Gao: human RGS7-Galphao interaction regulation. actives 0.35% (n = 220,000). binding response (% of control), % at 10 µM. P09471. Multiplexed bead flow cytometry, RGS7-Galphao binding; actives lie on both sides; in the data active = binding response below about 49% or above about 150%; inconclusive = no clear call, values can overlap the other calls; inactive = in between;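 note: fluorescent Galphao held in activated GDP-AlF4 state binding bead-coupled RGS7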
Target sequence (P09471 whole entry, looked up): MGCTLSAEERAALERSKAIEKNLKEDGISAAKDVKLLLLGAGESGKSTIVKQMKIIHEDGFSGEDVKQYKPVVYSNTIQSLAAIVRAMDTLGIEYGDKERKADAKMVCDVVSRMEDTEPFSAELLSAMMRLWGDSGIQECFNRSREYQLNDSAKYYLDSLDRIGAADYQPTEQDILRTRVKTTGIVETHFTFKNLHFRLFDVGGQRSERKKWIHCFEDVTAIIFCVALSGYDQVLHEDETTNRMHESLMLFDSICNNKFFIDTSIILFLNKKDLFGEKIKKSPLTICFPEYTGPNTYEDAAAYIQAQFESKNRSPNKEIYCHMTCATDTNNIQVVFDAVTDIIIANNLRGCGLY
GSH fluor: GSH bead compound fluorescence profile; fluorescence (KMESF) at 10 µM; actives 0.25% (n = 190,000); GSH beads flow cytometry, compound fluorescence 488/530 nm; hits give high values; in the data active = fluorescence above about 89;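 note: glutathione beads carrying GST-tagged Bcl family fusion proteins plus one bare bead set; values are compound well signal with DMSO vehicle wells as background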
RGS16-Gao: RGS16-Galphao interaction regulator (human). bead-based flow cytometry RGS16-Galphao binding, fluorescence; actives lie on both sides. binding response (% of control), % at 10 µM. actives 0.38% (n = 220,000). AID 1441;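 note: Galphao activated by GDP with aluminum fluoride before binding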
RGS4-Gao reg: human RGS4-Galphao interaction regulation; actives 0.33% (n = 220,000); binding response (% of control), % at 10 µM; Multiplexed bead flow cytometry, RGS4-Galphao binding; actives lie on both sides; in the data active = binding response below about 49% or above about 150%; inactive = in between;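 note: fluorescent Galphao activated with aluminum fluoride binding bead-coupled RGS4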
RGS8-Gao: regulators of human RGS8-Galphao interaction | P09471 | multiplexed bead flow cytometry, RGS8-Galphao binding; actives lie on both sides | actives 0.34% (n = 220,000) | response (percent of control binding), % at 10 µM | AID 1423; in the data active = response below about 60% or above about 140%; inactive = in between;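 note: Galphao activated as the GDP aluminium fluoride complex binding bead-coupled RGS8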
Avidin bead fluor: compound fluoresces at 488/530 nm on avidin beads. AID 1775. fluorescence (KMESF) at 10 µM. actives 0.38% (n = 220,000). compound fluorescence 488/530 nm, flow cytometry; hits give high values; in the data active = fluorescence above about 47
RGS4-Gao HTS: RGS4-Galphao interaction regulator (human); shares compounds with RGS16-Gao; multiplexed bead flow cytometry, RGS–Galpha-o binding; RGS4–Galpha-o binding response, % at 10 µM; actives 99% (n = 1,600); AID 1504;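 note: fluorescently labeled Galpha-o bound to GDP with aluminium fluoride binding biotinylated RGS beads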
Biotin-avidin: biotin-avidin bead binding disruption counter-screen; shares compounds with RGS16-Gao; streptavidin beads, fluorescein-biotin binding, flow cytometry; inhibition, % at 10 µM; 1,700 tested, under 10 active;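 active = inhibition above 50%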;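 note: median green fluorescence of gated singlet beads compared with DMSO control wells; 0% = DMSO wells and 100% = complete loss of bead fluorescence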
RGS8-Gao single: RGS8-Galphao interaction regulation, single point confirmation. shares compounds with RGS16-Gao. bead-based flow cytometry RGS8-Galphao binding, fluorescence; actives lie on both sides. binding response (% of control), % at 10 µM. actives 3% (n = 1,700); in the data active = binding response below about 72% or above about 130%; inactive = in between;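 note: Galphao activated as GDP AlF4 complex before binding bead RGS8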
RGS7-Gao single: RGS7-Galphao interaction regulation, single point confirmation | shares compounds with RGS16-Gao | bead-based flow cytometry RGS7-Galphao binding; actives lie on both sides | response (percent of control binding), % at 10 µM | actives 7.8% (n = 1,700); in the data active = response below about 75% or above about 130%; inactive = in between;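 note: fluorescent Galphao activated with GDP and aluminum fluoride binding bead-coupled RGS7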
RGS16-Gao conf: confirmation of regulators of human RGS16-Galphao interaction | shares compounds with RGS16-Gao | bead-based flow cytometry, RGS16-Galphao binding; actives lie on both sides | response (% of control binding), % at 10 µM | actives 4% (n = 1,700); in the data active = response below about 74% or above about 130%; inactive = in between;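 note: Galphao activated as the GDP aluminium fluoride complex binding bead-coupled RGS16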
RGS4-Gao confirm: RGS4-Galphao interaction regulation, single point confirmation; RGS4-Galphao binding, multiplexed bead flow cytometry; actives lie on both sides; binding response (% of control), % at 10 µM; shares compounds with RGS16-Gao; actives 4% (n = 1,700); in the data active = binding response below about 74% or above about 130%; inactive = in between
RGS19-Gao single: RGS19-Galphao interaction regulation, single point confirmation | response (percent of control binding), % at 10 µM | actives 5% (n = 1,700) | bead-based flow cytometry RGS19-Galphao binding; actives lie on both sides | shares compounds with RGS16-Gao | AID 1841; in the data active = response below about 50% or above about 160%; inactive = in between;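 note: 100% = no compound control and 0% = blank background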
Target sequence (P09471 whole entry, looked up): as above
Target sequence (P49795 whole entry, looked up): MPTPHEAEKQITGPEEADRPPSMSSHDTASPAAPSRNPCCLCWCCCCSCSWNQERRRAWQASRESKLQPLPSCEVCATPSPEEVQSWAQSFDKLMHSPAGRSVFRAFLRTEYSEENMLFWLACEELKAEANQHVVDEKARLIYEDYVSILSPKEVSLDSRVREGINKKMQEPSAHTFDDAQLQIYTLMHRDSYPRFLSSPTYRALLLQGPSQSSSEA
The depositor's hits bear a star; i = inactive; ? = inconclusive; . = no result shown; [ ] = another dose, or the depositor's remark. Unless noted, the rule behind the calls is not given here.

SMILES	RGS7-Gao	GSH fluor	RGS16-Gao	RGS4-Gao reg	RGS8-Gao	Avidin bead fluor	RGS4-Gao HTS	Biotin-avidin	RGS8-Gao single	RGS7-Gao single	RGS16-Gao conf	RGS4-Gao confirm	RGS19-Gao single
COCCCNC(=O)COc1ccc(S(=O)(=O)NCc2ccccc2)cc1Cl	275*[activator]	16	i	314*[activator]	407*[activator]	2	.	-1	99	77	94	89	57
CN(C)C(=S)Nc1ccc2c(c1)OCCO2	?	.	46	40*	69	4	.	0	100	97	101	101	112
COCc1cc(C)nc(OCC(=O)N/N=C/c2ccc(O)cc2O)c1C#N	58	7	31	55	55*	11	55*	0	91	83	86	84	96
CCn1c(SCc2nc3scc(-c4ccccc4)c3c(=O)[nH]2)nnc1-c1ccc(Cl)cc1	94	3	91	90	93	1	.	.	.	.	.	.	.
CCOC(=O)c1sc(-c2ccc(C(F)(F)F)cc2)nc1O	?	.	95	96	100	6	.	.	.	.	.	.	.
CCOC(=O)C1(Cc2cccc(OC)c2)CCN(CC2CC=CCC2)CC1 (stereo not drawn)	99	24	101	101	101	9	.	.	.	.	.	.	.
CCOC(=O)C(=O)Nc1ccccc1C(=O)OC	94	23	108	98	101	12	.	.	.	.	.	.	.
COc1ccc(CC(=O)NNC(=O)CSc2ccc(C)cc2)cc1	?	18	105	101	102	9	.	.	.	.	.	.	.
CC(=O)Nc1ccc(Cc2nc3c([nH]2)c(=O)n(C)c(=O)n3C)cc1	?	.	1.1*	-0.7*	20*	-1	.	1	99	99	101	98	103
O=C(CSc1nn(-c2ccc(F)cc2)c(=S)s1)NC(=O)NCc1ccco1	88	19	19*	74	76	2	74*	0	110	105	106	103	96
CCCNC(=O)CN1C(=O)NC2(CCCc3cc(OC)ccc32)C1=O (stereo not drawn)	110	17	253	108	148*[activator]	6	108*	.	.	.	.	.	.
NC(=O)Cn1nnc(-c2ccccc2NC(=O)c2cnccn2)n1	100	4	101	106	102	7	.	.	.	.	.	.	.
CCCc1cc(=O)c2c(O)ccc(OC)c2o1	?	.	94	97	99	5	.	.	.	.	.	.	.
O=C(COC(=O)/C=C/c1cccs1)Nc1ccccc1Cl	100	8	101	98	100	22	.	.	.	.	.	.	.
CCCC(=O)Nc1cccn(Cc2ccccc2Br)c1=O	.	39	.	.	.	.	.	0	100	102	100	99	114
Cc1ccc(-c2nnc(SCC(=O)N3CCCC3)o2)cc1C	98	25	100	100	101	31	.	.	.	.	.	.	.
Cc1cc(Oc2ccc(C#N)cc2)nc(N2CCOCC2)n1	43*	12	45	41*	55*	24	.	0	100	84	97	89	107
c1ccc(-c2nnsc2-c2nc3ccccc3[nH]2)cc1	62	18	99	84	56*	6	84*	-1	106	107	104	107	100
C/C(CC(=O)Nc1ccccn1)=N\NC(=O)c1ccc2ccccc2c1	105	5	211*[activator]	107	122	14	107*	1	95	89	92	91	96
Cc1ccc(NC(CC(=O)c2ccccc2)C(=O)O)cc1Cl (stereo not drawn)	?	.	96	98	98	4	.	.	.	.	.	.	.
NC(=O)SC/C(=N\S(=O)(=O)c1ccccc1)Nc1ccccc1	268*[activator]	47	418*[activator]	350*[activator]	118	189*	.	2	97	88	100	94	88
Cc1ccc(C(C(=O)NCC2CCCO2)N(Cc2ccccc2)C(=O)c2ccc(-c3ccccc3)[nH]2)o1 (stereo not drawn)	94	11	101	97	97	4	.	.	.	.	.	.	.
O=C(O)c1nn(-c2cccc(Cl)c2)c(=O)cc1O	108	13	103	104	102	8	.	.	.	.	.	.	.
CN(C)C(CNc1ncnc2sc3c(c12)CCCC3)c1ccco1 (stereo not drawn)	100	12	100	97	100	9	.	.	.	.	.	.	.
CCC(OC(=O)c1cc2sccc2n1C)C(=O)NCC1CCCO1 (stereo not drawn)	161*[activator]	43	203*[activator]	190*[activator]	107	47*	.	-1	101	95	99	99	106
SMILES	RGS7-Gao	GSH fluor	RGS16-Gao	RGS4-Gao reg	RGS8-Gao	Avidin bead fluor	RGS4-Gao HTS	Biotin-avidin	RGS8-Gao single	RGS7-Gao single	RGS16-Gao conf	RGS4-Gao confirm	RGS19-Gao single
N#C/C(=C\c1sc(N2CCOCC2)nc1-c1ccccc1)C(=O)Nc1cccc2ccccc12	417*[activator]	12	105	141	90	312*	141*	.	.	.	.	.	.
Cc1ccc(/C=N/N=C2/NC(=O)CS2)o1	97	11	102	100	102	11	.	.	.	.	.	.	.
CC12C(=O)N(c3nccs3)C(=O)C1C1C=CC2C1 (stereo not drawn)	.	29	.	.	.	.	.	0	103	98	100	97	89
N#Cc1nccnc1S(=O)(=O)c1cccs1	?	.	101	103	88	4	.	.	.	.	.	.	.
COc1ccc(OC)c(NC(=O)c2cccnc2Sc2ccccc2)c1	104	5	71	103	94	0	.	.	.	.	.	.	.
Cc1cc(NS(=O)(=O)c2ccc(NC(NC(=O)C(C(F)(F)F)C(F)(F)F)(C(F)(F)F)C(F)(F)F)cc2)no1	155*[activator]	15	40	101	80	3	101*	-2	95	98	99	98	97
